Several values for one entry are separate records, joined by “and”; a condition that tells them apart may be missing. Identical values can stand only once. Results filed as inconclusive are left out. Values without a mark were called inactive. Activity calls are given as the source filed them. Calls follow the shape of the dose curve; as a rule, active = well fitted inhibition curve with a large enough effect in the signal ratio, with a control signal flat (not every such curve was filed as active); inconclusive = small, poorly fitted or top-dose-only effect, or effect the other way, or a change in a side signal; inactive = flat fitted curve, though single readings scatter; the % refers to the signal ratio.
% is scaled to controls: 0 for no effect and ±100 for the full control effect.

Sequence of Thyroid hormone receptor beta (Homo sapiens) (P10828 whole entry, looked up): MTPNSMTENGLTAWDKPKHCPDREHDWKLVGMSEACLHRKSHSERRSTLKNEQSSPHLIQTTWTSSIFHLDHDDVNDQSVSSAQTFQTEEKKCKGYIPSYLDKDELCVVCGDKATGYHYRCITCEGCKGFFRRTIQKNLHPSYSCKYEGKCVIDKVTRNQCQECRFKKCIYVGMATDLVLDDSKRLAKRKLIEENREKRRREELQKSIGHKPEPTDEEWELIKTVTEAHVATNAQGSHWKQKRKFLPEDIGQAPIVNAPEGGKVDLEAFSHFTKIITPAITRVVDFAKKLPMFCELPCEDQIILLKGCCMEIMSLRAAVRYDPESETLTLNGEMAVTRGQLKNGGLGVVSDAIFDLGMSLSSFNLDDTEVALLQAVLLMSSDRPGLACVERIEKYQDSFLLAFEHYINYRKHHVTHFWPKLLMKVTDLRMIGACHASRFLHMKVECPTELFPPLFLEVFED

The test concerns the target Thyroid hormone receptor beta (Homo sapiens) (UniProt P10828). Nature of the test: qHTS assay for small molecule antagonists of thyroid hormone receptor beta signaling (AID 588547).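 As to activity change % (negative = inhibition): cells stimulated with 0.4 nM T3 agonist during compound exposure; series mostly up to about 77 µM.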 The conditions noted are these: TR-UAS-bla HEK293, beta-lactamase ratio, antagonist mode, 18 h. The source says: NIH Chemical Genomics Center [NCGC] U.S. Environmental Protection Agency [EPA] National Institutes of Environmental Health Sciences [NIEHS] National Toxicology Program [NTP] NCGC Assay Overview Thyroid hormone receptor (TR) belongs to nuclear hormone receptor superfamily. There are two subtypes for TR: TR-alpha and TR-beta. TR-beta plays a major role in regulating plasma cholesterol levels and it mediates the biological activities of thyroid hormone. Screening environmental chemicals on TR-beta signaling will provide important information for the mechanism of compound action.
NCGC Assay Protocol Summary Using a beta-lactamase reporter-gene under control of the TR response element, a cell-based assay [GeneBLAzer TR-UAS-bla-GripTite assay developed by Invitrogen] was used to measure TR-beta signaling in antagonist mode. TR-UAS-bla-GripTite HEK 293 cells were used with assay medium containing 2% charcoal/dextran FBS, 0.1 mM NEAA and 1 mM sodium pyruvate. The assay was performed in clear bottom black Greiner 1536-well plates. Library compounds were measured for their ability to inhibit the reporter gene activity. Compounds were screened in a titration series in 1536-well format. The fluorescence intensity (405 nm excitation, 460/530 nm emission) was measured using an EnVision plate reader. […] Concentration-response titration points for each compound were fitted to the Hill equation yielding concentrations of half-maximal inhibition (IC50) and maximal response (efficacy) values. qHTS protocol for TR-beta beta-lactamase assay in antagonist mode [Step] [Parameter] [Value] [Description] 1. Reagent; 5 uL; 2500 cells/well 2. Incubation; 37 C for 4 hrs 3. Compounds; 23 nL; 0.59 nM to 92 uM 4. Controls (DMSO); 23 nL 5. Agonist (Stimulator); 1uL; T3 at 0.4nM (final) concentrations 6. Incubation; 37 C for 18 hrs 7. Detection reagent; 1 uL of CCF4-dye 8. Incubation; RT for 2 hrs 9. Detection; Fluorescence; Envision plate reader
Regarding `O=[N+]([O-])c1ccc2c(c1)Cc1ccccc1-2`, the activity change % (negative = inhibition) was -0.921%.

`Brc1ccc(Oc2ccc(Br)cc2)cc1`: the activity change % (negative = inhibition) is 11%.

As to `CCO[Si](CCC#N)(OCC)OCC`, the activity change % (negative = inhibition) was 18.5%.

`CC(C)(C)[C@H](O)[C@H](Cc1ccc(Cl)cc1)n1cncn1`: the activity change % (negative = inhibition) was -7.84% and -5.42%.

In the case of `COCCOCCOCCOC`, the activity change % (negative = inhibition) was 2.02%.

As for `CCCC/C=C\CCCCCCCCO`, the activity change % (negative = inhibition) is 3.63%.

As for `CCCCCCCCCCCC[N+](C)(C)[O-]`, the activity change % (negative = inhibition) is -1.65%.

As for `c1ccc2cc3ccccc3cc2c1`, the activity change % (negative = inhibition) is -13.8%.

For `O=c1[nH]sc2ccccc12`, the Potency was 15.8 µM (active).

Turning to `Cl[Si](Cl)(Cl)c1ccccc1`, the activity change % (negative = inhibition) is -0.0742%.

With `CCOC(=O)COc1cc(-n2ncc(C(F)(F)F)c(C)c2=O)c(F)cc1Cl`, the activity change % (negative = inhibition) is -20.3%.

For the molecule `Cc1c(Cl)cccc1Cl`, the activity change % (negative = inhibition) is -11.7%.

Consider `CNc1nc(=O)n(C2CCC(O)CC2)c(=O)n1C` (stereo not given), for which the activity change % (negative = inhibition) was -13.9%.

`NCCCCCCCCCCCC(=O)O`: the activity change % (negative = inhibition) is 11.2%.

For `CCCCCCCCCc1ccccc1`, the activity change % (negative = inhibition) is 0.977%.

Turning to `Cc1cc(C)c(N)c(Cl)c1`, the activity change % (negative = inhibition) is -1.82%.

Regarding `CC(=O)/C=C/C1C(C)=CCCC1(C)C` (stereo not given), the activity change % (negative = inhibition) is 5.94%.

On to `CCC(O)OCCCOC` (stereo not given), for which the activity change % (negative = inhibition) is -6.47%.

On to `C=C[Si](C)(C)O[Si](C)(C)C=C`, for which the activity change % (negative = inhibition) is 3.28%.

Take `C[N+](C)(C)CC(O)CCl` (stereo not given): the activity change % (negative = inhibition) is -6.17%.

`CCCCCCCCCCCO`: the activity change % (negative = inhibition) is 9.58%.

Consider `CCCCCCCCCCCCCCO`, for which the activity change % (negative = inhibition) is 8.79%.

Regarding `COc1ccccc1NC(=O)CC(C)=O`, the activity change % (negative = inhibition) was -1.32%.

For `c1ccc2cc3c(ccc4ccccc43)cc2c1`, the activity change % (negative = inhibition) is -17.7%.

As to `O=C(Cl)c1cc(Cl)cc(Cl)c1`, the activity change % (negative = inhibition) was -10.7%.

Take `CCCCCCCC(=O)OC`: the activity change % (negative = inhibition) is 13.2%.

As to `FC(F)(F)c1ccc(Cl)c(Cl)c1`, the activity change % (negative = inhibition) was 7.4%.

Turning to `O=c1oc(=O)c2cc3c(=O)oc(=O)c3cc12`, the activity change % (negative = inhibition) is -2.54%.

On to `CCOC(=O)[C@H](C)Oc1ccc(Oc2nc3ccc(Cl)cc3o2)cc1`, for which the activity change % (negative = inhibition) is -0.0371%.

Consider `CCCCCCOCCOCCO`, for which the activity change % (negative = inhibition) is -6.1%.

For `CS/C(=N\O)C(=O)N(C)C`, the activity change % (negative = inhibition) was -12.9%.

As for `O=C(O)c1cccc(C(=O)O)c1`, the activity change % (negative = inhibition) is 17%.

As to `CC1(C)C(=O)N(Cl)C(=O)N1Cl`, the activity change % (negative = inhibition) was -0.904%.

On to `NCCCCCCCCCCC(=O)O`, for which the activity change % (negative = inhibition) was -1.93%.

For `CC(C)Nc1nc(N)nc(Cl)n1`, the activity change % (negative = inhibition) was -8.47% and 11%.

As for `NN(c1ccccc1)c1ccccc1`, the activity change % (negative = inhibition) was 4.53%.

Turning to `CC1=CC(=O)CC(C)(C)C1`, the activity change % (negative = inhibition) was 1.58%.

On to `CC(C)c1ccc2cc(C(C)C)ccc2c1`, for which the activity change % (negative = inhibition) is -11%.

On to `CN(C)c1nc(=O)n(C2CCC(O)CC2)c(=O)n1C` (stereo not given), for which the activity change % (negative = inhibition) is 11.1%.

As to `CC(=O)c1c(C)c([N+](=O)[O-])c(C(C)(C)C)c([N+](=O)[O-])c1C`, the activity change % (negative = inhibition) was 11%.

(Values after PubChem BioAssay (NCATS).)
